# IMPase inh = membrane-permeable compound that blocks inositol monophosphatase; P97697; CHO-M1 cells, IP1 accumulation, HTRF TR-FRET ratio; inhibition (IP1 accumulation), % at 46.1 µM; 120,000 tested, under 10 active; active = well fitted curve in the direction sought with a large enough effect in the signal ratio, not every such curve was filed as active; inconclusive = small, poorly fitted or top-dose-only effect, or a change in a side signal; inactive = no such curve, though single readings can be large or run the other way; the % refers to the signal ratio;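 also: cells stimulated with carbachol in lithium chloride buffer; plate controls were DMSO basal wells for no effect and reference inhibitor wells for full effect; higher means more IMPase inhibition seen as more IP1 and lower FRET ratio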
#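 In this qHTS, compounds (final up to 46 uM) act on CHO-M1 cells that are then activated through the M1 receptor with carbachol, in pH 7.4 buffer containing 50 mM LiCl, for 30 min. IP1 accumulation is quantified by the IP-One immunoassay.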
# PNC assembly inh = perinucleolar compartment assembly inhibition; PC3M PTB-GFP, PNC prevalence imaging, 16 h; active compounds read low; activity change (PNC), negative = inhibition, % at 10 µM; hit rate 3.1% among 140,000;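 active = readout at or below -70, meaning at least 70% loss of cells showing the perinucleolar compartment, a nuclear body marking cancer cells; inconclusive = readout between -30 and a set limit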;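 also: plate controls were DMSO wells for no effect and camptothecin positive control wells for full effect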
#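 Read-out is percentage of cells bearing a perinucleolar compartment, from automated 20x imaging of fixed, Hoechst-stained PC3M PTB-GFP cells. Cells were seeded 4 h, then exposed 16 h to compound (23 nl of library stock) in duplicate plates.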
# Lamin A splicing = LMNA splicing modulation; HeLa LMNA splicing GFP/RFP minigene ratio, 48 h; Potency, µM (top dose mostly 46.1 µM), for inactives: at the top dose ratio change, negative = inhibition, most hits filed as inhibitors; hit rate 0.01% among 200,000; active = well fitted inhibition curve with a large enough effect in the signal ratio, with a control signal flat, not every such curve was filed as active; inconclusive = small, poorly fitted or top-dose-only effect, or effect the other way, or a change in a side signal; the % refers to the signal ratio; also: potency is read from the fitted curve at half-maximal effect
#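 S3 HeLa stable clones carrying a lamin A-EGFP splicing minigene plus DsRed2 were seeded at 600 cells/well in Opti-MEM with 2% FBS, pin-dosed and incubated 48 h at 37°C. Acumen cytometry (488 nm) gave the GFP/RFP total-intensity ratio.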
# Luc counter = blocks Kinase-Glo luciferase, a counter-screen artifact; Kinase-Glo luciferase, ATP luminescence, 8 min; Q27757; hit rate 0.28% among 200,000; Potency, µM (doses to about 38.3 µM), for the others: at the highest dose activity change, negative = inhibition, usual class: inhibitors; active = well fitted inhibition curve with a large enough effect; inconclusive = small, poorly fitted or top-dose-only effect; also: potency is read from the fitted curve at half-maximal effect; nearly all actives have a fitted effect of over 60% in size
#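 Kinase-Glo luciferase light output from ATP and luciferin was measured with 10 uM ATP, within the enzyme's linear range. Buffer: 50 mM imidazole pH 7.2, 50 mM KCl, 7 mM MgCl2, 0.01% Tween 20, 0.05% BSA; luminescence read after 8 min at ambient temperature.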
# HPGD inh = HPGD (human) dehydrogenase inhibition; P15428; AID 894; hit rate 4.3% among 150,000; purified HPGD, NADH fluorescence kinetic, PGE2 substrate; Potency, µM, for the others: top-dose activity change, negative = inhibition, hits mostly inhibitors; also: potency is read from the fitted curve at half-maximal effect
# Target sequence (P15428 whole entry, looked up): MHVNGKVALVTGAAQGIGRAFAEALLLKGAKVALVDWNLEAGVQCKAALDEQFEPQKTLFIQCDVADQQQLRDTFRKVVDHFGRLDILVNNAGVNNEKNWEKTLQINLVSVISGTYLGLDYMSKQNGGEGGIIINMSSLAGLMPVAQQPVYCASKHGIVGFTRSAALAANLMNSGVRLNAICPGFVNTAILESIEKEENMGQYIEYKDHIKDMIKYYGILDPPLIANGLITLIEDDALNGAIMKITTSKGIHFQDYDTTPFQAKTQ
#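 NADH formation kinetics: reaction with 30 uM PGE2 and 1 mM NAD+ (final), 20 nM enzyme, Tris-HCl pH 8 with Tween 20, after 15 min compound preincubation at room temperature. Fluorescence change, last versus first of five reads.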
# ALDH1A1 inh = ALDH1A1 (human) enzyme inhibition | P00352 | Purified ALDH1A1, NADH fluorescence, propionaldehyde substrate | Potency, µM (doses to about 75.3 µM), for inactives: at the highest dose activity, negative = inhibition, usual class: inhibitors | hit rate 7.3% among 220,000 | AID 1030;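 also: potency is read from the fitted curve at half-maximal effect; plate controls were no enzyme wells and a reference inhibitor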
# Target sequence (P00352 whole entry, looked up): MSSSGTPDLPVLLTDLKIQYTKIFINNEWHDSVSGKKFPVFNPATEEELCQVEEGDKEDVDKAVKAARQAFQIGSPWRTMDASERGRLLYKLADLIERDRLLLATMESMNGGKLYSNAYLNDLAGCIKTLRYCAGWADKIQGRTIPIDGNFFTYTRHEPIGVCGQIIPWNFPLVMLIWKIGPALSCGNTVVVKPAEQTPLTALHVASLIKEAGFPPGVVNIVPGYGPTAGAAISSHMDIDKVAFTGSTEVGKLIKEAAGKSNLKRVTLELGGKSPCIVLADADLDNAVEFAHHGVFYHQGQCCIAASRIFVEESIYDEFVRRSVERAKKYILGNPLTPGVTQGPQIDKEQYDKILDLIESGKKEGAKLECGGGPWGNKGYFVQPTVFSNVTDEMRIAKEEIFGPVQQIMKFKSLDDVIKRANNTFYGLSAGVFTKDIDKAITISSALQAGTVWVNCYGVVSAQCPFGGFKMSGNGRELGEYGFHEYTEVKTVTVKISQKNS
# * = called active by the depositor; ? = inconclusive; · = not tested or not shown; ! = repeats disagree; [ ] = dose if it differs, or a comment. Rows were chosen to be rich in hits. Some 10% of all compounds tested hit in one or more screens of this group. Unless noted, calls follow the shape of the dose curve; as a rule, active = well fitted inhibition curve with a large enough effect (not every such curve was filed as active); inconclusive = small, poorly fitted or top-dose-only effect, or another doubt; inactive = no such curve, though single readings can be large or run the other way. Unless noted, % is scaled to controls: 0 for no effect and ±100 for the full control effect.
SMILES,IMPase inh,PNC assembly inh,Lamin A splicing,Luc counter,HPGD inh,ALDH1A1 inh
CO[C@@H]1COC(=O)[C@H](C)NC(=O)[C@@H](C)COC(=O)CCC[C@H]1C,·,·,·,·,·,-1%[13.5 µM]
COc1cc(NC(=O)Cn2ncc(Cl)c(Cl)c2=O)c(C)cc1[N+](=O)[O-],·,·,?,-2%,·,2µM*
COc1ccc(C(C#N)N2CCCCCC2)cc1OC (stereo not given),4,-10,0%,0%,-12%,?
O=C1CC(N2CCN(c3ccccc3Cl)CC2)C(=O)N1c1ccccc1 (stereo not given),1,-11,9%,3%,-13%,25µM*
O=C(CCl)NCCCCCCCCCNC(=O)CCl,·,?,-1%,1%,-10%,0.18µM*
O=C(Nc1cc(S(=O)(=O)N2CCOCC2)ccc1N1CCCCC1)c1cc(-c2ccccn2)nc2ccccc12,·,·,·,0%,·,7.1µM*
COc1cc(/C=C2\SC(=O)N(CC(=O)Nc3cccc(C)c3)C2=O)cc([N+](=O)[O-])c1O,·,·,·,-4%,·,22µM*
Cc1ccc2cc(C#N)c(SCC(=O)NNC(=O)Cc3ccccc3)nc2c1,·,-5,-12%,0%,-5%,4%
COc1cccc(CNC(=O)Cn2c(=O)ccc3cc(S(=O)(=O)N4CCCC4)ccc32)c1,·,·,9%[46 µM],·,·,·
O=C(c1coc2ccc(O)cc12)C1CC1,6,?,18%,-1%,-14%,2.8µM*
COc1ccc(N2C(=O)CC(n3cnc4ccccc43)C2=O)cc1 (stereo not given),1,20,1%,16%,-9%,5%
Cn1cccc1CC(=O)NNC(=S)Nc1ccc(Cl)cc1Cl,1,49,-14%,0%,11µM*,10µM*
Nc1nc(SCC(=O)Nc2cc(C(F)(F)F)ccc2N2CCOCC2)n[nH]1,·,·,14%[46 µM],1%,·,22µM*
O=c1ccn([C@@H]2O[C@H](COP(=O)(O)O)[C@@H](O)[C@H]2O)c(=O)[nH]1,·,·,·,·,·,-5%
CCC/C=C/C1C(=O)C2OC2C2(OCC(CC)(CC)CO2)C1CO (stereo not given),·,·,·,·,·,6%[13.5 µM]
C=CCc1c(C)nc(C)nc1N/N=C/c1ccc([N+](=O)[O-])cc1,0,48,14%,-3%,-9%,?
O=C(O)c1cnn(-c2ccccc2)c1-n1cccc1,12,-15,-3%,1%,-5%,-3%
CCCc1nn2c(=O)cc(COC(=O)c3cccc(NC(=O)COc4ccccc4C)c3)nc2s1,·,·,2%[46 µM],·,·,·
CCOc1ccc(-c2cc(N)n(S(=O)(=O)c3ccc(OC)c(OC)c3)n2)cc1,10,?,-3%,-3%,-12%,?
CC1CCCCN1Cc1c(O)ccc2c(=O)c(-c3ccc(Cl)cc3)c(C(F)(F)F)oc12 (stereo not given),0,·,·,·,·,·
COc1ccc(CN2C(=O)c3cccnc3C2Nc2ccc(C)cc2)cc1 (stereo not given),6,-18,-3%,-3%,-14%,1%
C=CC[C@@H]1C=C[C@@H](O/N=C\C[C@@H]2C=C[C@H](OC(C)=O)[C@H](COC(C)=O)O2)[C@@H](CO)O1,·,·,·,·,·,12%[13.5 µM]
Cc1nc2ccccc2c(=O)n1/N=C/c1ccccn1,2,6,0%,1%,-8%,-8%
CCCN1C(=O)/C(=C\c2ccncc2)SC1=Nc1ccccc1,·,?,?,-6%,32µM*,-3%
Cc1sc2ncnc(SCC(=O)NC(C)(C)C)c2c1C,·,·,·,1%,·,-2%
SMILES,IMPase inh,PNC assembly inh,Lamin A splicing,Luc counter,HPGD inh,ALDH1A1 inh
CCOC(=O)N1CCN(S(=O)(=O)c2ccc(Br)s2)CC1,-3,-90*,-7%,0%,-1%,1%
CCOC(=O)C1CCN(c2ccc([N+](=O)[O-])cc2)CC1,·,·,1%[46 µM],-3%,·,-11%
CCN=C1SC(CC(=O)NCCc2ccc(OC)c(OC)c2)C(=O)N1CC (stereo not given),11,10,11%,-7%,-4%,20µM*
Cc1cc(C)c(C#N)c(SCc2nnc(-c3ccccc3)o2)n1,·,1,?,-2%,4µM*,1%
CC1CCCN(S(=O)(=O)c2ccc(S(=O)(=O)NC(C)c3cccs3)cc2)C1 (stereo not given),10,?,?,1%,-20%,38µM*
Cc1cc(C)c(NC(=O)CSc2nc3c([nH]c4ccccc43)c(=O)n2C)c(C)c1,·,·,8%[46 µM],·,·,·
C=CCN(C(=O)CSc1nc2[nH]ncc2c(=O)n1-c1ccccc1OC)c1ccccc1,-2,?,?,-2%,-2%,13µM*
CC1CN(CCOCCSc2ccccc2)CC(C)O1 (stereo not given),·,·,-18%[46 µM],0%,·,-4%
CNC(=S)Nc1sc2c(c1C(=O)OC)CCC2,·,·,·,2%,·,?
CCCCOc1ccc(-c2cn3ccccc3n2)cc1[N+](=O)[O-],·,?,?,?,-11%,10µM*
CCCOC(=O)c1c(NC(=O)C2C3C=CC(C3)C2C(=O)O)sc2c1CCC(C)C2 (stereo not given),·,·,·,-1%,·,10µM*
O=C(CCS(=O)(=O)c1cccc2nonc12)N1CC(=O)N(CCc2ccccc2)C(=O)C1,?,24,7%,2%,1%,28µM*
Cc1cccc(N2CCN(C(=O)CS(=O)(=O)c3cccc4nsnc34)CC2)c1C,·,·,-5%[46 µM],·,·,·
C[C@@H](CN(C)C[C@H]1C(=O)O[C@@H]2C[C@@]3(C)CCC[C@]4(CO4)C3CC21)[C@H](O)c1ccccc1 (stereo not given in full),·,·,·,-3%,-2%,-8%
CC1CCc2sc(C(=O)NN=C3CCC(c4ccccc4)CC3)cc2C1 (stereo not given),·,44,6%,-1%,-16%,1.3µM*
O=C(Nc1ccccc1Br)C1CCC(=O)N1Cc1ccccc1Cl (stereo not given),1,?,-5%,4%,0%,15%
Cc1cccc2c1Oc1ccccc1[C@@H]2NC(=O)c1ccc([N+](=O)[O-])cc1,·,·,·,-7%[7.66 µM],-4%,6%[13.5 µM]
Cc1cc(C(=O)N/N=C/c2ccc3c(c2)OCO3)c(C)o1,·,·,6%[46 µM],13µM*,·,6%
Cn1cnnc1SCC(=O)Nc1sc2c(c1C(N)=O)CCC2,-5,7,-1%,-5%,18µM*,?
Cc1cc(C)nc(SCc2cc(=O)c(OC(=O)c3ccc(Cl)c([N+](=O)[O-])c3)co2)n1,2,16,-9%,4%,11µM*,4%
Clc1ccc(CNCc2cccs2)cc1Cl,·,4,2%,-2%,-9%,0%
Cc1ccc(Cc2c(C)nn(-c3nc(C)c(C(=O)N4CCCCC4C)s3)c2C)cc1 (stereo not given),·,·,-8%[46 µM],·,·,·
C/C(CC(=O)Nc1cccc(Cl)c1C)=N\NC(=O)C(=O)NCC(C)C,·,-14,3%,-1%,-5%,?
O=C(NC1CCCCC1)C(=S)N1CCOCC1,·,·,·,-3%,·,24µM*
CC(NC(=O)CCSCCC(=O)NC(C)c1ccccc1)c1ccccc1 (stereo not given),·,?,5%,14%,-13%,-2%

# Screening data as filed in PubChem BioAssay.
